# Bioassay records (PubChem)
# AI-2 QS modul – modulators of Vibrio harveyi AI-2 quorum sensing system. activity change, % at 7.5 µM. AID 2094. 0.4% of 300,000 active. Vibrio harveyi JMH597 AI-2 luminescence/OD600 ratio, 9 h; active compounds read low; strain lacks LuxN and CqsS sensors; 0 = neutral-control median; in the data active = activity change below about -75%, passing the limit was not always enough; inconclusive = no clear call, values can overlap the other calls;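 note: luminescence divided by OD600 gain over 9 h not by final OD600 alone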
# Pemphigus Ab inh – inhibitors of pemphigus antibody binding to human desmoglein-3; DSG3-coupled beads, scFv-anti-DSG3-GFP binding, flow cytometry; active compounds read low; binding (percent of control), % at 10 µM; 0.48% of 310,000 active;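 active = binding more than 3 SD below its plate's average and above zero; inconclusive = below that plate limit but binding exactly zero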;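 note: hits lower antibody fragment binding to DSG3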
# VLA-4 inh – inhibition in a human VLA-4 binding assay; inhibition, % (about 7 µM as worked out from the volumes in the protocol); VLA-4 expressing cells, ligand binding flow cytometry; 0.2% of 330,000 active; P13612; AID 2557; in the data active = inhibition above about 50%
# NTR1 agonist – NTR1 (human) agonism; 0.17% of 330,000 active; activation, % at 20 µM; P30989; NTR1-U2OS beta-arrestin-GFP spot imaging, agonist mode; AID 493036;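 active = activation at or above 40% of the spot to cytoplasm intensity ratio, with at least 20 cells analyzed; inconclusive = wells under 20 cells, flagged as cytotoxic or low count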;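 note: 0% = DMSO without peptide and 100% = 100 nM NTR1 peptide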
# * hit, by the source's call; ? = inconclusive; · = no result given; ! = not confirmed by another sample. Rows were chosen to be rich in hits. Some 1.1% of all compounds tested hit in one or more screens of this group.
SMILES,AI-2 QS modul,Pemphigus Ab inh,VLA-4 inh,NTR1 agonist
Clc1ccc(Cn2nnc(-c3ccccc3)n2)cc1,-80.8*,87.2,7.8,0.5
CC1CCC(C(C)C)C(OC(=O)Cn2c(-c3ccccc3)[n+](C)c3ccccc32)C1 (stereo unspecified),17.4,127.2,47.4,9.4
O=C(Nc1ccc(Cl)cc1)N1CCN(c2ccccc2)CC1,-5.2,96.6,-3.4,1.4
C[C@@H](NC(=O)c1nc[nH]c1C(=O)N[C@H](C)c1ccccc1)c1ccccc1,·,102.3,4.0,-0.7
O=[N+]([O-])c1cc(CN2CCN(c3cccc(C(F)(F)F)c3)CC2)c2cccnc2c1O,-96.9*,94.5,19.2,2.0
COc1ccc(C2=Nn3c(nnc3-c3ccccc3F)SC2)cc1OC1CCOC1 (stereo unspecified),·,81.5*,-0.7,0.3
CSc1ncccc1C(=O)OCc1ccc([N+](=O)[O-])cc1,3.6,79.4*,7.2,1.6
CC1(C)CC(=O)C=C(c2ccc(COC(=O)c3ccc(-c4ccccc4)cc3)cc2)C1=O,·,102.1,·,·
c1ccc(CN(CC2=NCCN2)c2ccccc2)cc1,3.2,14.4*!,38.2,-2.7
COc1ccccc1-n1cnc2c(c1=O)c1nc3ccccc3nc1n2-c1ccc(C)c(C)c1,8.1,34.6*,·,·
COc1ccnc(N=CNOCc2ccc(C)cc2)c1C#N,6.6,?,0.1,-1.5
COc1ccc(OC[C@@H](O)CNC(=O)c2cccc3c2C(=O)c2ccc(-c4ccc(F)cc4OCc4ccccc4)cc2S3(=O)=O)cc1,·,59.9*,-2.0,0.0
CCc1ccc(NC(=O)c2cc(S(=O)(=O)N3CCCC3)c[nH]2)cc1,3.5,97.7,9.2,-3.1
NC(=O)c1ccc(NC(=O)COC(=O)/C=C/c2ccc(Br)o2)cc1,·,95.6,2.0,1.5
CCOC(=O)c1ccc2ncc(C(=O)OCC)c(NCc3ccco3)c2c1,-18.3,46.6*,-11.5,4.0
Cc1ccc(CN2CCN(/N=C/C(Br)=C\c3ccccc3)CC2)cc1,11.7,82.8*,-4.9,2.9
CC1CC2=C(NC(=S)NC2c2ccccc2F)/C(=C/c2ccccc2F)C1 (stereo unspecified),16.7,17.0*,12.4,5.8
COC(=O)C1=CCCCC(O)=C1C(=O)OC,·,103.2,·,·
C=C1C(=O)OCC2C(C(=O)O)=CC3C(C)C(C)=CC123 (stereo unspecified),·,107.1,·,·
COc1ccc(N(C)C(=O)CCC(=O)Nc2ccc3nc(N4CCOCC4)cc(C)c3c2)c(OC)c1,1.0,89.4*,-11.7,-0.2
CC1=CC(=C(C#N)C#N)C=C(C)N1Cc1ccc(Cl)cc1,8.7,-3.8*,6.0,3.1
Cc1cc(C(C)(C)C)cc(CN2CCN(S(=O)(=O)c3cccs3)CC2)c1O,·,99.6,·,·
COCCn1c(SCC(=O)N2CCCC2)nc2c(c1=O)SCC2,·,106.8,·,·
O=C(CC(O)(CC(=O)OCc1ccccc1)C(=O)OCc1ccccc1)OCc1ccccc1,·,134.0,·,·
S=C(Cc1ccccc1)Nc1ccccc1,·,97.7,·,·
SMILES,AI-2 QS modul,Pemphigus Ab inh,VLA-4 inh,NTR1 agonist
O=C(c1ccc2c3n(nc2c1)-c1ccccc1CO3)N1CCOCC1,6.3,100.4,3.3,0.1
Cn1nc(C(F)(F)F)c2cc(C(=O)Nc3ccc(F)cc3F)sc21,13.8,80.2,-4.1,-0.1
COC(=O)[C@@]12CCCCN1[C@H](c1ccc(-c3ccc(OC)cc3)c(OC)c1)[C@@H]1C(=O)N(C)C(=O)[C@@H]12,·,100.2,34.7,8.7
O=C(Cc1ccc([N+](=O)[O-])cc1)N/N=C/c1ccc([N+](=O)[O-])o1,1.4,98.9,-12.0,1.7
CCOC(=O)c1c(C)nc(C)c2c(=O)oc3ccccc3c12,21.3,95.3*,22.9,1.7
O=C(COc1cc2oc(=O)c3c(c2cc1Cl)CCC3)Nc1cccnc1,13.1,77.4*,3.5,3.8
CC1(C)CC(=O)C=C(c2ccccc2-c2ccc(S(C)(=O)=O)cc2)C1=O,·,99.7,·,·
O=C1NCN(c2ccccc2)C12CCN(CCCC(c1ccc(F)cc1)c1ccc(F)cc1)CC2,9.5,·,-3.6,40.2*
O=C1CCCN2N=C(SCC(=O)Nc3ccc(F)cc3F)SC2=N1,5.3,·,4.2,-0.6
Cc1ccc(NC(=O)c2nc[nH]c2C(=O)N[C@@H](C)c2ccccc2)cc1,3.7,106.7,32.9,38.0
O=C(/C=C/c1ccco1)NC(=S)Nc1ccccc1,-77.3*,121.6,0.9,2.3
COC(=O)c1ccc(=O)c2nc3/c(=C/O)c(O)cc(=O)c3[nH]c12,·,50.3*,-12.0,·
Cc1nnc(NC(=O)CSc2cn(Cc3ccccc3)c3ccccc23)s1,5.2,-19.6*,-21.6,4.4
Cc1ccc(Oc2nc(-c3cccnc3)nc3ccccc23)c([N+](=O)[O-])n1,7.0,95.8,3.9,2.0
COCCCC1CCN(Cc2nc(Cc3ccccc3Cl)no2)CC1,0.8,90.9,22.4,-1.0
Cc1cccc(C(=O)NC(=S)NNC(=O)Cc2ccccc2)c1,-90.6*,105.3,-5.0,0.1
c1ccc2sc(NC3=NCN(CCN4CCOCC4)CN3)nc2c1,9.2,77.5*,-1.9,-0.4
O=C(COC(=O)CSc1ccc(Cl)cc1)Nc1ccc2[nH]c(=O)[nH]c2c1,·,99.0*,-1.6,-0.1
CO[C@@]1(NC(=O)Cc2cccs2)C(=O)N2C(C(=O)O)=C(COC(N)=O)CS[C@@H]21,24.1,·,52.1*,-0.4
O=c1[nH]c2ccccc2nc1NCCN1CCOCC1,-0.3,102.2,2.8,-0.6
O=C(NC(=S)NNC(=O)c1cccs1)c1ccc(Br)o1,-88.2*,124.8,13.9,2.0
CCCOc1ccc(CCC(=O)N/N=C/c2ccc([N+](=O)[O-])o2)cc1,-224.5*,·,-3.6,0.7
C=CCn1c(SCC(=O)N2CCN(c3ccccc3)CC2)nc2c([nH]c3ccccc32)c1=O,0.6,91.3*,-6.0,0.7
COC(=O)c1ccc(Oc2nc(Nc3ccc(C)c(C)c3)nc(N(C)C)n2)cc1,9.4,104.5,-7.2,5.2
COc1cccc(N2CCN(C(=O)c3cccc(S(=O)(=O)N4CCCC4)c3)CC2)c1,·,102.2,·,·
SMILES,AI-2 QS modul,Pemphigus Ab inh,VLA-4 inh,NTR1 agonist
CC1=CC(=C(C#N)C#N)C=C(C)N1CCN1CCN(C(=O)Nc2ccc(Cl)c(Cl)c2)CC1,9.4,115.6,12.8,3.2
CCCc1cc(-c2[nH]ncc2-c2ccc3c(c2)OCCCO3)c(O)cc1O,20.7,102.1,22.7,43.6*
COc1ccc(NC(=O)CCn2c(=S)[nH]c3ccccc3c2=O)cc1Cl,·,81.7*,·,·
c1ccc(CNc2ncnc3sccc23)cc1,12.3,108.4,0.5,1.8
Cc1ccc(S(=O)(=O)N2CCCCC2)cc1NC(=O)COC(=O)c1cccc(O)c1,·,98.1,·,·
COc1ccc(S(=O)(=O)N2CCCCCC2)cc1NC(=O)CN1C(=O)NC(C)(c2ccc(C)cc2)C1=O (stereo unspecified),5.1,103.4,5.7,1.0
COc1ccc(Oc2coc3cc(O)ccc3c2=O)cc1,-94.3*,114.8,6.8,0.8
COc1ccc(/C=N\NC(=O)c2ccc(Cn3cc(Br)c([N+](=O)[O-])n3)o2)c(OC)c1C,17.0,64.5*,18.5,2.3
